Rab9 prom act: activates the Rab9 promoter. 320,000 tested, 2.8% active. Huh7 Rab9 promoter-luciferase reporter, luminescence, 24 h. Potency, µM (titrated, usually from 9.22 µM), for the others: at the highest dose activation, negative = inhibition, hits mostly activators. AID 485297; further: % of control where 0% means no effect; nearly all actives have a fitted effect of over 60% in size
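Cells were plated at 1500 per well in reduced-serum medium with 10% FBS and left 2 h. Compound in DMSO was then added for 24 h at 37 °C. Reporter signal was read by luminescence after 10 min with luciferase detection reagent.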
ELG1 repair inh: blocks ELG1-dependent DNA repair in HEK293T cells. HEK293T ELG1-luciferase reporter, luminescence, 16 h; DNA damage induced by 5-fluorouridine. Potency, µM (top dose mostly 46.1 µM), inactives show at the highest dose activity change, negative = inhibition, usual class: inhibitors. 330,000 tested, 2.3% active. AID 504467; further: on the % scale 0 is the no-effect control and ±100 the full control effect; nearly all actives have a fitted effect of over 55% in size
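Overnight (16 hr) co-exposure of 2,000 cells/well to 5-fluorouridine and compound at 37 °C preceded detection. Luciferase was quantified via ONE-Glo luminescence; loss of signal denotes inhibition.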
SMN2 splice up: SMN2 splice variant enhancement; HEK293 SMN2-luciferase splicing reporter, luminescence, 30-36 h; Potency, µM (top dose mostly 46.1 µM), for inactives: at the highest dose activity change, positive = activation, most hits filed as activators; 210,000 tested, 2.8% active; further: % of control where 0% means no effect; nearly all actives have a fitted effect of over 55% in size
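HEK293 cells carry an SMN2 minigene-luciferase reporter in which exon 7 inclusion puts luciferase in frame. Cells were seeded at 2000 cells/well, attached for 10-12 hours, then exposed to compounds for 30-36 hours at 37C before ONE-Glo luminescence.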
FLuc counter: counter-screen for miR-21 project: firefly luciferase inhibitors or activators | P08659 | purified FLuc, Km substrates, luminescence inhibition | Potency, µM (highest dose often 57.5 µM), for the others: at the highest dose activity change, negative = inhibition, hits mostly inhibitors | 360,000 tested, 6.9% active | AID 588342;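 further: plate controls were vehicle for no effect and reference inhibitor for full effect; nearly all actives have a fitted effect of over 55% in size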
Target sequence (P08659 whole entry, looked up): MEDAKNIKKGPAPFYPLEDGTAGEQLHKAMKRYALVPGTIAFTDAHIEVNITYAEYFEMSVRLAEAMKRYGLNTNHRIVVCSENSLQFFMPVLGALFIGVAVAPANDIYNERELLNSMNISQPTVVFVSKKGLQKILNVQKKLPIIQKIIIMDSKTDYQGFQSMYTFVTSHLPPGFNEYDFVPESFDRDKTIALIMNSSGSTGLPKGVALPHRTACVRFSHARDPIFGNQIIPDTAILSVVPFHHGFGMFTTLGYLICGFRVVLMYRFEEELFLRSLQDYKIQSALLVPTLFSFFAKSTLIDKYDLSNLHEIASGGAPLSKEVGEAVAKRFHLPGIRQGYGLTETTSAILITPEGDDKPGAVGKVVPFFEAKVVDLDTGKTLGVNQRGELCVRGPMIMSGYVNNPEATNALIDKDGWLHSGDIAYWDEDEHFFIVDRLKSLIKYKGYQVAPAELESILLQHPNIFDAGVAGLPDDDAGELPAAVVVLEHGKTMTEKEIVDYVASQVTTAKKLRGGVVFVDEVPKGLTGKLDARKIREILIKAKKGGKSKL
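Purified P. pyralis luciferase (10nM final) with 10uM D-luciferin and 10uM ATP (Km levels) in 50mM Tris acetate pH 7.5, 10mM Mg acetate, 0.01% Tween-20, 0.05% BSA; qHTS 6-point titration, ~60 µM downward; luminescence read.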
ELG1 genotoxic: induces genotoxicity in HEK293T cells with luciferase-tagged ELG1; HEK293T ELG1-luciferase reporter, luminescence, 16 h; Potency, µM (doses to about 46 µM), for inactives: top-dose activity change, positive = activation, usual class: activators; 330,000 tested, 1.3% active; AID 504466; further: % of control where 0% means no effect; nearly all actives have a fitted effect of over 60% in size
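HEK293T cells expressing luciferase-tagged ELG1 were treated with compound or DMSO for 16 hr at 37°C. Luciferase activity was then read after 30 min with ONE-Glo at room temperature; rising signal flags genetic stress.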
NPC1 promoter act: activates the NPC1 promoter | 320,000 tested, 2.4% active | Potency, µM (highest dose often 9.22 µM), for the others: top-dose activation, actives largely listed as activators | AID 485313 | Huh7 NPC1 promoter luciferase reporter, 24 h; further: % of control where 0% means no effect; nearly all actives have a fitted effect of over 60% in size
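Quantitative HTS used a cell-based reporter: Huh7 cells stably bearing the NPC1 promoter upstream of luciferase were treated with compounds for 24 h, and promoter activation was read as luminescence.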
The depositor's hits bear a star; ? = inconclusive; . = no result given; [ ] = another dose, or the depositor's remark. Hits are enriched below; roughly 9.3% of the tested compounds scored in any of these assays. The call rests on the fitted dose curve; in most records, active means well fitted curve in the direction sought with a large enough effect; inconclusive means small, poorly fitted or top-dose-only effect, or another doubt; inactive means no such curve, though single readings can be large; an effect the other way counts as inactive or inconclusive. Potency means the concentration at half of the fitted maximal effect.

SMILES	Rab9 prom act	ELG1 repair inh	SMN2 splice up	FLuc counter	ELG1 genotoxic	NPC1 promoter act
C(=N\c1nc2ccccc2[nH]1)/c1cccs1	0%	13%	0%	1.1µM*	1%	-4%
Cc1cc(C(=O)CN2C(=O)NC(CC(C)C)C2=O)c(C)n1-c1ccccc1F (stereo unspecified)	1.1µM*	?	25%	13µM*	?	2.2µM*
Cc1ccc(/C=C/C(=O)OCC(=O)Nc2cccc(S(=O)(=O)N(C)C)c2)o1	-2%	-13%	6%	21µM*	-1%	2%
Oc1ccc(/C=N/Nc2nc(-c3cccnc3)nc3ccccc23)c(O)c1	4%	16µM*	.	4.8µM*	-3%	-1%
Cc1cc(Nc2ccc(F)c(F)c2)nc(-c2ccccc2O)n1	-11%	-1%	.	0%	1%	-2%
O=C(CCCC(=O)OCC(=O)c1cccs1)Nc1ccc(Oc2ccccc2)cc1	-2%	0%	5%	21µM*	-3%	1%
O=C(O)/C=C/c1cccc(OCc2ccccc2)c1	20%	?	-7%	13µM*	5%	7%
CCCc1nn2c(=O)cc(COC(=O)c3cccs3)nc2s1	.	.	.	27µM*	.	.
O=C(NC1CCCCC1)c1cc(-c2ccccc2O)on1	?	?	.	?	21µM*	?
CC(=O)N1CCc2cc(Br)cc(S(=O)(=O)N3CCC(C(=O)Nc4cccc(C)c4C)CC3)c21	.	.	-6%	2%	.	.
CC(=O)Nc1ccc(N=NC2C(=O)N(C(N)=S)N=C2C)cc1 (stereo unspecified)	?	?	.	12µM*	?	?
Nc1ccc(C#Cc2ccc3c(=O)c4ccccc4oc3c2)cc1	3.5µM*	?	.	?	?	2.2µM*
CC(C)Cc1nc2oc3c(NCC4CCCO4)ncnc3c2c2c1CCC2 (stereo unspecified)	3%	12µM*	-22%	1%	-9%	-3%
COc1cc(N2CCCC2)c(OC)cc1/C=C(/C#N)c1cccc(F)c1	0%	?	12%	-12%	0%	6%
COCCNC(=S)Nc1ccc(Cl)c(Cl)c1	-1%	-3%	?	-2%	-2%	2%
COc1cc(C(=S)N2CCOCC2)ccc1OS(=O)(=O)c1ccc(NC(C)=O)cc1	-9%	12µM*	-41%	-1%	-2%	-11%
Cn1c(=O)n(CCc2ccccc2)c(=O)c2c1nc1n2CCN1Cc1ccco1	-4%	21µM*	2%	-1%	-17%	15%
CN(C)/C=C/C(=O)c1cnc(-c2ccccn2)s1	1.6µM*	?	11µM*	?	25%	3.2µM*
Clc1cc(Cl)cc(Cl)c1	.	.	-8%	.	.	.
COc1cccc(CNC(=O)CN(C)S(=O)(=O)c2ccc(Br)s2)c1	-1%	-3%	.	-1%	-4%	-3%
O=C(NCCN1CCOCC1)c1noc2c1CCc1ccccc1-2	2µM*	?	10µM*	?	16µM*	?
C/C(=N\Nc1ccc(Cl)c(C(=O)O)c1)c1cccs1	?	?	.	?	5%	?
CCN1CCN(C(=O)c2cc3c(-c4ccc(Cl)cc4)nn(C)c3s2)CC1	7%	-20%	0%	-1%	2%	8%
COc1ccccc1NC(=O)C(C)Sc1nc(-c2ccccc2)cn1N (stereo unspecified)	-1%	-9%	.	3%	0%	6%
Cc1ccc(Nc2nc(N)nc(CN3CCCCCC3)n2)c(C)c1	-4%	-16%	-7%	0%	-1%	-1%
SMILES	Rab9 prom act	ELG1 repair inh	SMN2 splice up	FLuc counter	ELG1 genotoxic	NPC1 promoter act
CCOc1ccc(C2CC(=O)Nc3nc(SCc4ccccc4C)[nH]c(=O)c32)cc1OC (stereo unspecified)	.	.	.	-10%	.	.
C=CCSc1nc2ccccc2c(=O)[nH]1	-18%	30%	12%	-5%	7%	1%
COc1ccc(NC(=O)CN(C)C(=O)c2ccc3ccccc3n2)cc1	.	5%	.	.	1%	.
CC(C)COc1ccc(C(=O)Nc2sc3c(c2C(=O)O)CC(C)(C)OC3)cc1	-5%	-18%	.	21µM*	-14%	0%
CCN(CC)C(=O)Cn1cc(C(=O)C(=O)N2CCN(Cc3ccc4c(c3)OCO4)CC2)c2ccccc21	1%	7%	.	5%	-3%	-3%
Cc1cc(Br)cc(C)c1OCC(=O)Nc1ccc(S(=O)(=O)Nc2ncccn2)cc1	.	.	-1%	?	.	.
CCCc1cc(C(=O)Nc2ccc(C(=O)c3ccc(C)cc3)cc2)n(C)n1	-12%	?	.	?	-16%	3%
CCN=C1S/C(=C\c2sccc2C)C(=O)N1CC	?	?	24%	12µM*	?	?
CCc1ccc2nc3n[nH]c(N)c3cc2c1	2.8µM*	?	?	4.8µM*	13µM*	?
CC(C)(C)c1ccc(OCC(=O)NNC(=S)NC(=O)c2ccccc2[N+](=O)[O-])c(Br)c1	-2%	5%	.	27µM*	4%	1%
CC(NC(=O)/C(C#N)=C/c1cccs1)c1ccccc1 (stereo unspecified)	-3%	2%	-1%	-6%	-2%	-2%
CCOC(=O)c1ccc(NC2SC(=O)N(Cc3cccc(C(=O)O)c3)C2=O)cc1 (stereo unspecified)	.	.	?	24µM*	.	.
COc1cc(OC)c(NC(=O)c2cncn2-c2ccc(F)cc2)cc1Cl	2%	-8%	.	-1%	21%	-6%
O=C1Cc2ccccc2C(=O)N1OCc1ccc(Cl)cc1Cl	3%	21%	12%	24µM*	5%	4%
COC(=O)c1sccc1NC(=O)Nc1cc(OC)ccc1OC	5%	5%	.	0%	3%	0%
COc1ccc(Cc2nc3ccc(C(=O)NCCc4ccccc4)cc3o2)cc1	.	.	.	4%	.	.
CN(C)C(=O)c1cc(C(=O)c2ccccc2C(F)(F)F)c[nH]1	-6%	6.5µM*	-66%	-4%	-5%	-8%
CCOc1c(OC(C)=O)ccc(/C=C/c2ccc3cccc(OC(C)=O)c3n2)c1[N+](=O)[O-]	?	?	24%	?	-3%	?
COc1cc2c(-c3cc(Br)ccc3O)nc3c(c(C)nn3-c3ccccc3)c2cc1OC	.	.	5%	1%	.	.
Cc1ccccc1OCCn1c(=O)sc2ccccc21	0%	?	-30%	-20%	1%	0%
O=C(COc1ccc(Cl)cc1)OCc1cc(=O)n2nc(C3CC3)sc2n1	.	.	.	4%	.	.
COc1cccc(NC(=O)CC(=O)c2ccccc2)c1	2.8µM*	?	.	17µM*	?	3.5µM*
CCCc1cc(-c2ccc(O)c(OCC)c2)c(C#N)c(N)n1	3%	?	?	-1%	?	-1%
O=C(c1cc(-c2cccs2)on1)N1CCc2ccccc2C1	2%	?	0%	19µM*	6%	-3%

Screens deposited in PubChem by National Center for Advancing Translational Sciences (NCATS).
